For some assays here: Potency and affinity values are given separately.
What follows are compounds tested against T1, Ubiquitin-activating enzyme e1, putative (Leishmania donovani (strain BPK282A1)) (UniProt E9BSI1) (assay: Leishmania donovani Ubiquitin Activating Enzyme (LdE1)). Conditions: 30 µM.
T1 sequence (whole entry): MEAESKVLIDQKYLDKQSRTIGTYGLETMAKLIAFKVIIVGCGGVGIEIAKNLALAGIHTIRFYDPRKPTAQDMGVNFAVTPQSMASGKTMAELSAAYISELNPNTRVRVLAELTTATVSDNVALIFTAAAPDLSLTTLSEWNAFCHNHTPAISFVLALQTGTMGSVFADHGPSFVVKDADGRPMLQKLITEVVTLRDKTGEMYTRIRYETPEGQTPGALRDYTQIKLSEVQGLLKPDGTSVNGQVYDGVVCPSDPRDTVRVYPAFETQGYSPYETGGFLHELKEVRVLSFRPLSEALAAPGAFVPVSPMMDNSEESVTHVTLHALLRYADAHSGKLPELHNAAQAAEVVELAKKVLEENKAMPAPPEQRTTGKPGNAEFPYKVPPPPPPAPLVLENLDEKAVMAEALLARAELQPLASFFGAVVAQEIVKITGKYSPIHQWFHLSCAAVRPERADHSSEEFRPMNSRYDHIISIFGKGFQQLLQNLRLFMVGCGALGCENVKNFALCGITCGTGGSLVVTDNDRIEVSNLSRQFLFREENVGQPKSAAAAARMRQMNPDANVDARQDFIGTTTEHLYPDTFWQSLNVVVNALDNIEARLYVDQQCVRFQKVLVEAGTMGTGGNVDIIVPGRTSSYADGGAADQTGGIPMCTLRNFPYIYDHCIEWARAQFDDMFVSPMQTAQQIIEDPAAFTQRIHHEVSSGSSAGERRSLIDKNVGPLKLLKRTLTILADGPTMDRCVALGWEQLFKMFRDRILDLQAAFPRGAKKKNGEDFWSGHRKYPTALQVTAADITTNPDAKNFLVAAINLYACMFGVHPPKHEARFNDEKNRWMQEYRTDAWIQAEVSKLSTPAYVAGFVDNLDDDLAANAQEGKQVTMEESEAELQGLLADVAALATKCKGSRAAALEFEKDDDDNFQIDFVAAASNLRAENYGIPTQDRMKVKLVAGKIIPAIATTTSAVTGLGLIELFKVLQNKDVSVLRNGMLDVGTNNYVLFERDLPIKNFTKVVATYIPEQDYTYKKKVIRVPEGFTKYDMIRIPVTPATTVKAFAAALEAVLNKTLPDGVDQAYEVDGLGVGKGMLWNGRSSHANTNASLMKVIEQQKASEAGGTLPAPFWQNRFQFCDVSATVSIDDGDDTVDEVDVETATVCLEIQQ
Format: functional
Set-up: scale not given: direction of the effect not stated beside the values

Row | SMILES | Percent Effect [%]
1 | O=C(c1cnccn1)N1CCOCC2(CCN(C3CCOCC3)C2)C1 (stereo not given) | 25.3
2 | CC(C)OCc1ncn2c1CN(Cc1cccs1)CCC2 | -2.7
3 | O=C(CCN1CCC(C(=O)c2cc(F)ccc2F)CC1)NC1CC1 | 5.26
4 | CCCC(NC(=O)c1cc(C)ccc1C)c1nnn[nH]1 (stereo not given) | 13.3
5 | Cc1ncc(CNC(=O)CCOc2ccccc2)c(C2CCCN2C)n1 (stereo not given) | -1.35
6 | CCCc1noc(CCC(=O)N2CCCC2c2noc(C3CC3)n2)n1 (stereo not given) | 10.1
7 | CCn1ccnc1CN1CCN(CCOc2ccccc2OC)CC1 | 0
8 | COc1ccc(CN2CCn3cc(CN4CCCCC4)nc3C2)cc1 | 2.6
9 | N#CC1(C(=O)N2CCN(Cc3ccon3)CC2)CCC1 | 5.06
10 | CN1CCOC(CNCc2coc(-c3ccccc3)n2)C1 (stereo not given) | 12.7
11 | O=C(C1=CC2(CCNCC2)c2ccccc21)N1CCCC1 | 2.67
12 | COc1ccc(CCN2CCCC2Cn2nc(C)nc2C)cc1 (stereo not given) | 10.1
13 | Cc1ccc(NC(=O)NCCCc2n[nH]c(N)c2C#N)cc1 | 15.2
14 | Cc1cc(C)cc(NC(=O)CN2CCCC(n3cncn3)C2)c1 (stereo not given) | 8.11
15 | CC(CNc1cncc(-n2cccn2)n1)N(C)c1ccccc1 (stereo not given) | 0
16 | CCC(C)(C)NC(=O)CN(C)C(c1cccc(F)c1)c1ccccn1 (stereo not given) | 2.6
17 | O=C(C1CCOCC1)N1CCC2(CC1)CC(Oc1ccccc1)CO2 (stereo not given) | 8.22
18 | CCOc1cc(C(=O)N2CCCC(c3noc(C)n3)C2)ccn1 (stereo not given) | 10.5
19 | O=C1[C@@H]2CCN(Cc3ccoc3)C[C@@H]2OCCN1Cc1cccnc1 | 13.3
20 | Cc1cc(C)n(CC2CCCN2C(=O)CCCc2ccccn2)n1 (stereo not given) | 2.63

Row | SMILES | Percent Effect [%]
21 | O=C(Nc1nc2c(s1)CCC2)c1cccnc1N1CCOCC1 | -2.63
22 | Cc1ncsc1C(=O)NC1CCN(Cc2cccnc2)CC1 | 10.4
23 | CCN1CCN(c2ncc(-c3cc(C)no3)c(-c3ccc(C)s3)n2)CC1 | 4.05
24 | COc1ccc(C2CCCN2C(=O)NCCNc2ncccn2)cc1 (stereo not given) | 2.74
25 | COCCN1C(=O)C[C@H]2[C@H]1CCN2Cc1ccc(OC)cc1 | 5.33
26 | O=C(NCCc1cccs1)[C@H]1CO[C@H]2CCNC[C@H]2C1 | 13.5
27 | Cc1cnn(CCNCc2ccc(OCc3csc(C)n3)cc2)c1 | 0
28 | O=C(CN1CCCC(O)C1)NC(=O)NCc1cccs1 (stereo not given) | 13.2
29 | Cc1cc(C[S+]([O-])CC(=O)Nc2c(C)cccc2C)no1 (stereo not given) | 18.2
30 | COCCN1CCC2(CC1)CC(COC)N(c1ncccn1)C2 (stereo not given) | 7.79
31 | Cc1noc([C@H]2C[C@H]3OCC[C@H]3N(S(=O)(=O)C3CC3)C2)n1 | 11
32 | O=C(Cc1cccc(F)c1)NCCNCc1ccco1 | 2.6
33 | CC(=O)Nc1cccc(C(=O)Nc2cnc3n2CCCC3)c1 | 4.17
34 | Cc1nc(C)n(CC2CCCN2CC(=O)NCc2ccco2)n1 (stereo not given) | 2.74
35 | O=C(c1n[nH]c2ccccc12)N1CCCC1c1noc(C2CC2)n1 (stereo not given) | 7.59
36 | Cn1cc(N2CCCC(NCc3cccc4c3OCCCO4)C2)cn1 (stereo not given) | 16.2
37 | CC(C)c1noc(C(C)N2CCN(CCN3CCCC3=O)CC2)n1 (stereo not given) | 5.41
38 | Cc1cc(S(=O)(=O)N2CCCc3ccc(F)cc32)sc1C(=O)O | 0
39 | Cc1nc(C2CCCN2CCCNS(C)(=O)=O)no1 (stereo not given) | 15.8
40 | Cc1ncsc1CN1CC[C@H]2OCC[C@@]2(C(=O)NC(C)C)C1 | 0

Each compound was assayed against AMP-activated protein kinase, AMPK (Homo sapiens) (UniProt P54646+O43741+P54619+Q9UGJ0+Q9Y478+Q13131+Q9UGI9) (assay: AMP-dependent Kinase enzyme assay. An in vitro enzyme assay that detects ADP turnover that is directly proportional to AMPK activity. This uses naive AMPK that is activated during the assay with MK-8722). Conditions: 30 µM.
Format: functional
Set-up: scale not given: direction of the effect not stated beside the values

Row | SMILES | Percent Effect [%]
41 | O=C(c1cnccn1)N1CCOCC2(CCN(C3CCOCC3)C2)C1 (stereo not given) | -6.88
42 | CC(C)OCc1ncn2c1CN(Cc1cccs1)CCC2 | -26.4
43 | O=C(CCN1CCC(C(=O)c2cc(F)ccc2F)CC1)NC1CC1 | 2.46
44 | CCCC(NC(=O)c1cc(C)ccc1C)c1nnn[nH]1 (stereo not given) | -5.34
45 | Cc1ncc(CNC(=O)CCOc2ccccc2)c(C2CCCN2C)n1 (stereo not given) | 18.7
46 | CCCc1noc(CCC(=O)N2CCCC2c2noc(C3CC3)n2)n1 (stereo not given) | 1.8
47 | CCn1ccnc1CN1CCN(CCOc2ccccc2OC)CC1 | -0.305
48 | COc1ccc(CN2CCn3cc(CN4CCCCC4)nc3C2)cc1 | 1.83
49 | N#CC1(C(=O)N2CCN(Cc3ccon3)CC2)CCC1 | 1.56
50 | CN1CCOC(CNCc2coc(-c3ccccc3)n2)C1 (stereo not given) | -7.36
51 | O=C(C1=CC2(CCNCC2)c2ccccc21)N1CCCC1 | 6.96
52 | COc1ccc(CCN2CCCC2Cn2nc(C)nc2C)cc1 (stereo not given) | -5.37
53 | Cc1ccc(NC(=O)NCCCc2n[nH]c(N)c2C#N)cc1 | 3.73
54 | Cc1cc(C)cc(NC(=O)CN2CCCC(n3cncn3)C2)c1 (stereo not given) | 1.86
55 | CC(CNc1cncc(-n2cccn2)n1)N(C)c1ccccc1 (stereo not given) | 9.04
56 | CCC(C)(C)NC(=O)CN(C)C(c1cccc(F)c1)c1ccccn1 (stereo not given) | 9.59
57 | O=C(C1CCOCC1)N1CCC2(CC1)CC(Oc1ccccc1)CO2 (stereo not given) | -6.45
58 | CCOc1cc(C(=O)N2CCCC(c3noc(C)n3)C2)ccn1 (stereo not given) | -4.05
59 | O=C1[C@@H]2CCN(Cc3ccoc3)C[C@@H]2OCCN1Cc1cccnc1 | 6.25
60 | Cc1cc(C)n(CC2CCCN2C(=O)CCCc2ccccn2)n1 (stereo not given) | 5.48

Row | SMILES | Percent Effect [%]
61 | O=C(Nc1nc2c(s1)CCC2)c1cccnc1N1CCOCC1 | 9.51
62 | Cc1ncsc1C(=O)NC1CCN(Cc2cccnc2)CC1 | -1.95
63 | CCN1CCN(c2ncc(-c3cc(C)no3)c(-c3ccc(C)s3)n2)CC1 | 7.99
64 | COc1ccc(C2CCCN2C(=O)NCCNc2ncccn2)cc1 (stereo not given) | -8.6
65 | COCCN1C(=O)C[C@H]2[C@H]1CCN2Cc1ccc(OC)cc1 | 11
66 | O=C(NCCc1cccs1)[C@H]1CO[C@H]2CCNC[C@H]2C1 | 0.0792
67 | Cc1cnn(CCNCc2ccc(OCc3csc(C)n3)cc2)c1 | -1.8
68 | O=C(CN1CCCC(O)C1)NC(=O)NCc1cccs1 (stereo not given) | 7.52
69 | Cc1cc(C[S+]([O-])CC(=O)Nc2c(C)cccc2C)no1 (stereo not given) | 15.8
70 | COCCN1CCC2(CC1)CC(COC)N(c1ncccn1)C2 (stereo not given) | 1.21
71 | Cc1noc([C@H]2C[C@H]3OCC[C@H]3N(S(=O)(=O)C3CC3)C2)n1 | -4.86
72 | O=C(Cc1cccc(F)c1)NCCNCc1ccco1 | 7.05
73 | CC(=O)Nc1cccc(C(=O)Nc2cnc3n2CCCC3)c1 | -0.344
74 | Cc1nc(C)n(CC2CCCN2CC(=O)NCc2ccco2)n1 (stereo not given) | 1.19
75 | O=C(c1n[nH]c2ccccc12)N1CCCC1c1noc(C2CC2)n1 (stereo not given) | -0.141
76 | Cn1cc(N2CCCC(NCc3cccc4c3OCCCO4)C2)cn1 (stereo not given) | -10
77 | CC(C)c1noc(C(C)N2CCN(CCN3CCCC3=O)CC2)n1 (stereo not given) | -10
78 | Cc1cc(S(=O)(=O)N2CCCc3ccc(F)cc32)sc1C(=O)O | 3.45
79 | Cc1nc(C2CCCN2CCCNS(C)(=O)=O)no1 (stereo not given) | -4.74
80 | Cc1ncsc1CN1CC[C@H]2OCC[C@@]2(C(=O)NC(C)C)C1 | 6.03
